Where “and” joins values, the source holds several entries; their conditions need not be identical. Equal entries are not always repeated. Screen size: about 5,500 compounds; about 2,000 (36%) were called active. Not shown: some 18% with an inconclusive outcome. The list shows a part of the results. A number with no mark means an inactive call. Cut-off read from the data, not from the text of the source: active = normalized growth mostly below about 0.91 (no sharp cut-off); inconclusive = no clear call, values can overlap the other calls; inactive = mostly above about 0.92.
Assay: chemical genetic growth profiling, strain panel (AID 1159580);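 note: tested at 20 µM; growth read once vehicle control cultures reached saturation at 30 °C; 1 = growth at the plate median or of vehicle wells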
Conditions: S. cerevisiae deletion strains, growth OD
[1] = locus YBR021W, strain FUR4, stronger effect = lower value
[2] = locus YBR229C, strain ROT2, stronger effect = lower value
[3] = locus YCL029C, strain bik1, stronger effect = lower value
[4] = locus YDL035C, strain GPR1, stronger effect = lower value
[5] = locus YDL074C, strain BRE1, stronger effect = lower value
[6] = locus YDL101C, strain DUN1, stronger effect = lower value
[7] = locus YDL134C, strain PPH21, stronger effect = lower value
[8] = locus YDL185W, strain tfp1, stronger effect = lower value
[9] = locus YDL192W, strain arf1, stronger effect = lower value
[10] = locus YDR101C, strain arx1, stronger effect = lower value
[11] = locus YDR150W, strain NUM1, stronger effect = lower value
[12] = locus YDR162C, strain NBP2, stronger effect = lower value
[13] = locus YDR318W, strain mcm21, stronger effect = lower value
[14] = locus YDR388W, stronger effect = lower value
[15] = locus YDR502C, strain sam2, stronger effect = lower value
[16] = locus YER110C, stronger effect = lower value
[17] = locus YER155C, strain BEM2, stronger effect = lower value
[18] = locus YER167W, strain BCK2, stronger effect = lower value
[19] = locus YGL078C, strain dbp3, stronger effect = lower value
[20] = locus YGL086W, strain mad1, stronger effect = lower value
[21] = locus YGL248W, strain PDE1, stronger effect = lower value
[22] = locus YGR135W, strain pre9, stronger effect = lower value
[23] = locus YGR252W, strain gcn5, stronger effect = lower value
[24] = locus YHR030C, strain SLT2, stronger effect = lower value
[25] = locus YHR079C, strain IRE1 (second series), stronger effect = lower value
[26] = locus YHR094C, strain hxt1, stronger effect = lower value
[27] = locus YHR129C, strain ARP1, stronger effect = lower value
[28] = locus YHR200W, strain rpn10, stronger effect = lower value
[29] = locus YIL066C, strain RNR3, stronger effect = lower value
[30] = locus YIL073C, strain SPO22, stronger effect = lower value
[31] = locus YIL125W, strain kgd1, stronger effect = lower value
[32] = locus YIR030C, strain dcg1, stronger effect = lower value
[33] = locus YJL095W, strain BCK1, stronger effect = lower value
[34] = locus YJL134W, strain LCB3, stronger effect = lower value
[35] = locus YJL168C, strain set2, stronger effect = lower value
[36] = locus YJL187C, strain SWE1 (second series), stronger effect = lower value
[37] = locus YJR043C, strain POL32, stronger effect = lower value
[38] = locus YKL009W, strain mrt4, stronger effect = lower value
[39] = locus YKL068W, stronger effect = lower value
[40] = locus YKL085W, strain MDH1 (second series), stronger effect = lower value
[41] = locus YKL085W, strain MDH1, stronger effect = lower value
[42] = locus YKR001C, strain vps1, stronger effect = lower value
[43] = locus YLR039C, strain RIC1, stronger effect = lower value
[44] = locus YLR058C, strain SHM2, stronger effect = lower value
[45] = locus YLR102C, strain apc9, stronger effect = lower value
[46] = locus YLR262C, strain YPT6, stronger effect = lower value
[47] = locus YLR268W, strain sec22, stronger effect = lower value
[48] = locus YLR330W, strain CHS5, stronger effect = lower value
[49] = locus YLR342W, strain FKS1 (second series), stronger effect = lower value
[50] = locus YLR371W, strain rom2, stronger effect = lower value
[51] = locus YLR418C, strain cdc73, stronger effect = lower value
[52] = locus YML016C, strain PPZ1, stronger effect = lower value
[53] = locus YML032C, strain rad52, stronger effect = lower value
[54] = locus YML124C, strain tub3, stronger effect = lower value
[55] = locus YMR078C, strain ctf18, stronger effect = lower value
[56] = locus YMR223W, strain ubp8, stronger effect = lower value
[57] = locus YMR307W, strain GAS1, stronger effect = lower value
[58] = locus YNL067W, strain RPL9B, stronger effect = lower value
[59] = locus YNL153C, strain GIM3, stronger effect = lower value
[60] = locus YNL233W, strain BNI4, stronger effect = lower value
[61] = locus YNL250W, strain rad50, stronger effect = lower value
[62] = locus YNL271C, strain bni1, stronger effect = lower value
[63] = locus YNL298W, strain CLA4, stronger effect = lower value
[64] = locus YNL307C, strain MCK1, stronger effect = lower value
[65] = locus YNL322C, strain KRE1, stronger effect = lower value
[66] = locus YNR052C, strain pop2, stronger effect = lower value
[67] = locus YOL147C, strain pex11, stronger effect = lower value
[68] = locus YOR061W, strain CKA2, stronger effect = lower value
[69] = locus YOR069W, strain VPS5, stronger effect = lower value
[70] = locus YOR136W, strain idh2, stronger effect = lower value
[71] = locus YOR144C, strain elg1, stronger effect = lower value
[72] = locus YOR184W, strain ser1, stronger effect = lower value
[73] = locus YOR316C, strain cot1, stronger effect = lower value
[74] = locus YPR119W, strain clb2, stronger effect = lower value
[75] = locus YPR141C, strain kar3, stronger effect = lower value
[76] = locus YPR163C, strain tif3, stronger effect = lower value
[77] = locus YPR167C, strain met16, stronger effect = lower value
[78] = strain wtn01, stronger effect = lower value

Structure (SMILES): CC(C)=CCCC1(C)C=Cc2c(O)c3c(c(CC=C(C)C)c2O1)OC12C(=CC4CC1C(C)(C)OC2(C/C=C(\C)C(N)=O)C4=O)C3=O (configuration not stated)
- normalized growth [1]: 0.922
- normalized growth [2]: 1
- normalized growth [3]: 0.977
- normalized growth [4]: 0.932
- normalized growth [5]: 0.899
- normalized growth [6]: 0.96
- normalized growth [7]: 0.914
- normalized growth [8]: 0.996
- normalized growth [9]: 0.913 (active)
- normalized growth [10]: 0.958
- normalized growth [11]: 1
- normalized growth [12]: 0.92
- normalized growth [13]: 0.941
- normalized growth [14]: 0.96
- normalized growth [15]: 0.924
- normalized growth (locus YEL061C, strain CIN8, stronger effect = lower value): 0.967
- normalized growth [16]: 0.999
- normalized growth [17]: 0.89 (active)
- normalized growth [18]: 0.965
- normalized growth [19]: 0.963
- normalized growth [20]: 0.947
- normalized growth [21]: 0.894
- normalized growth [22]: 0.923
- normalized growth (locus YGR229C, strain SMI1, stronger effect = lower value): 0.761 (active)
- normalized growth [23]: 0.856
- normalized growth [24]: 0.995 and 0.925
- normalized growth [25]: 0.99
- normalized growth (locus YHR079C, strain IRE1, stronger effect = lower value): 0.933
- normalized growth [26]: 0.995
- normalized growth [27]: 0.944
- normalized growth [28]: 0.946
- normalized growth [29]: 0.878
- normalized growth [30]: 0.801
- normalized growth [31]: 0.943
- normalized growth [32]: 0.959
- normalized growth [33]: 0.875 and 0.963
- normalized growth [34]: 1
- normalized growth [35]: 0.987
- normalized growth [36]: 0.929
- normalized growth [37]: 0.981
- normalized growth (locus YJR066W, strain TOR1, stronger effect = lower value): 0.906
- normalized growth (locus YJR075W, strain HOC1, stronger effect = lower value): 0.944
- normalized growth [38]: 0.931
- normalized growth [39]: 0.995
- normalized growth [40]: 0.99
- normalized growth [41]: 0.99
- normalized growth (locus YKL190W, strain CNB1, stronger effect = lower value): 0.985
- normalized growth [42]: 0.842 (active)
- normalized growth [43]: 0.898
- normalized growth [44]: 0.946
- normalized growth [45]: 1.01
- normalized growth (locus YLR113W, strain HOG1, stronger effect = lower value): 0.852 (active)
- normalized growth [46]: 0.946
- normalized growth [47]: 0.896
- normalized growth [48]: 0.95
- normalized growth [49]: 0.913
- normalized growth [50]: 0.989
- normalized growth [51]: 0.699 (active)
- normalized growth [52]: 0.969
- normalized growth [53]: 0.96
- normalized growth [54]: 0.985
- normalized growth [55]: 0.971
- normalized growth [56]: 0.95
- normalized growth (locus YMR263W, strain SAP30, stronger effect = lower value): 0.968
- normalized growth [57]: 0.833
- normalized growth [58]: 0.951
- normalized growth [59]: 0.958
- normalized growth (locus YNL183C, strain NPR1, stronger effect = lower value): 0.868
- normalized growth [60]: 0.915
- normalized growth [61]: 0.983
- normalized growth [62]: 0.993
- normalized growth [63]: 0.989
- normalized growth [64]: 0.844 (active)
- normalized growth [65]: 0.976
- normalized growth [66]: 0.981
- normalized growth (locus YOL012C, strain htz1): 0.568
- normalized growth [67]: 0.944
- normalized growth [68]: 0.963
- normalized growth [69]: 0.99
- normalized growth [70]: 0.98
- normalized growth [71]: 0.987
- normalized growth [72]: 0.872 (active)
- normalized growth (locus YOR231W, strain MKK1, stronger effect = lower value): 0.937
- normalized growth [73]: 0.995
- normalized growth (locus YPL055C, strain LGE1, stronger effect = lower value): 0.866
- normalized growth (locus YPL256C, strain CLN2, stronger effect = lower value): 0.944
- normalized growth [74]: 0.989
- normalized growth [75]: 0.996
- normalized growth [76]: 0.982
- normalized growth [77]: 0.958
- normalized growth [78]: 0.937

Structure (SMILES): COC(=O)/C(C)=C\CC12OC(C)(C)C3CC(C=C4C(=O)c5c(O)c6c(c(CCC(C)(C)Cl)c5OC431)OC1(C)CCC(=C(C)C)C6C1)C2=O (configuration not stated)
- normalized growth [1]: 0.981
- normalized growth [2]: 1.02
- normalized growth [3]: 0.997
- normalized growth [4]: 1.01
- normalized growth [5]: 0.994
- normalized growth [6]: 0.999
- normalized growth [7]: 0.976
- normalized growth [8]: 1.01
- normalized growth [9]: 0.985
- normalized growth [10]: 0.992
- normalized growth [11]: 1.02
- normalized growth [12]: 1.01
- normalized growth [13]: 0.985
- normalized growth [14]: 1.01
- normalized growth [15]: 0.961
- normalized growth [16]: 1.02
- normalized growth [17]: 1.01
- normalized growth [18]: 1.01
- normalized growth [19]: 0.994
- normalized growth [20]: 0.962
- normalized growth [21]: 0.98
- normalized growth [22]: 0.982
- normalized growth [23]: 0.919
- normalized growth [24]: 1.02
- normalized growth [25]: 1
- normalized growth [26]: 1
- normalized growth [27]: 1.01
- normalized growth [28]: 0.984
- normalized growth [29]: 1.01
- normalized growth [30]: 0.987
- normalized growth [31]: 0.985
- normalized growth [32]: 1.01
- normalized growth [33]: 0.959
- normalized growth [34]: 1.03
- normalized growth [35]: 1.01
- normalized growth [36]: 0.986
- normalized growth [37]: 1.02
- normalized growth [38]: 0.979
- normalized growth [39]: 0.999
- normalized growth [40]: 0.997
- normalized growth [41]: 0.997
- normalized growth [42]: 0.952
- normalized growth [43]: 0.957
- normalized growth [44]: 1
- normalized growth [45]: 1.01
- normalized growth [46]: 0.946
- normalized growth [47]: 0.975
- normalized growth [48]: 1.01
- normalized growth [49]: 0.957
- normalized growth [50]: 1.02
- normalized growth [51]: 0.834 (active)
- normalized growth [52]: 1.01
- normalized growth [53]: 0.988
- normalized growth [54]: 1.02
- normalized growth [55]: 1
- normalized growth [56]: 0.985
- normalized growth [57]: 0.955
- normalized growth [58]: 1.02
- normalized growth (locus YNL128W, strain TEP1, stronger effect = lower value): 1.04
- normalized growth [59]: 1
- normalized growth [60]: 0.993
- normalized growth [61]: 1.01
- normalized growth [62]: 1.01
- normalized growth [63]: 1.01
- normalized growth [64]: 0.981
- normalized growth [65]: 1.03
- normalized growth [66]: 0.989
- normalized growth (locus YOL006C, strain TOP1, stronger effect = lower value): 1.06
- normalized growth (locus YOL012C, strain htz1): 0.7
- normalized growth [67]: 1
- normalized growth [68]: 0.999
- normalized growth [69]: 1.02
- normalized growth [70]: 0.987
- normalized growth [71]: 1
- normalized growth [72]: 0.977
- normalized growth [73]: 0.999
- normalized growth [74]: 1.01
- normalized growth [75]: 1.02
- normalized growth [76]: 1
- normalized growth [77]: 0.982
- normalized growth [78]: 0.969
